Experimental findings from PMC4552634, “A New Set of Chemical Starting Points with Plasmodium falciparum Transmission-Blocking Potential for Antimalarial Drug Discovery” (PLoS ONE, 2015) are described below.

Screen size: about 13,000 compounds; about 3,200 (25%) showed an effect of 50% or more. Some of the results follow.

The test system of the assay is P. falciparum stage V gametocytes. Also on record: BacTiter-Glo ATP luminescence viability of purified stage V gametocytes in 384-well plates, per cent inhibition versus DMSO. Conditions: 48 h, 5 µM; inhibitor.
As for `COc1ccc(Nc2nccc(-c3ccc4c(-c5ccsc5)cnc(N)c4c3)n2)cc1` [TCMDC-135552], the “% Inhibition” value was 9.815%.

For `COc1cc(OC)cc(-c2nn(-c3ccc([N+](=O)[O-])cc3Cl)c(=S)n2CC2CCCO2)c1` (centres unmarked) [TCMDC-135129], the “% Inhibition” value worked out at 88.54%.

Regarding `CN1CCC[C@@H](Oc2cc3c(cc2Br)CCN3C(=O)Nc2ccc(-c3ccncc3)c(Cl)c2)C1` [TCMDC-139237], the “% Inhibition” value came to -19.19%.

Consider `CN1CCc2cc(I)c(O)cc2C1Cc1ccccc1Cl` (centres unmarked) [TCMDC-137321], for which the “% Inhibition” value turned out to be -44.87%.

Consider `OC(c1ccc(Cl)cc1)(c1ccc(Cl)cc1)C(c1ccc(Cl)cc1)n1ccnc1` (centres unmarked) [TCMDC-125069], for which the “% Inhibition” value is reported as 44.24%.

For the compound `O=C(NCCN1CCOCC1)c1ccc(-c2ccc(CNCCCc3ccccc3)cc2)nc1` [TCMDC-134245], the “% Inhibition” value was 16.29%.

Consider `CN(C)CCC1CCN(CCS(=O)(=O)c2cccc(Nc3ccc(-c4ccsc4)cn3)c2)CC1` [TCMDC-134377], for which the “% Inhibition” value worked out at 15.01%.

Consider `CN(C)Cc1ccc(-c2cc3c(-c4ccc(CN(C)C)cc4)ccnc3[nH]2)cc1` [TCMDC-132409], for which the “% Inhibition” value is reported as 78.19%.

`O=C(Nc1ccccc1)Nc1ccc(-n2ccc(C(F)(F)F)n2)cc1` [TCMDC-123480]: the “% Inhibition” value was -19.16%.

As for `COc1ccccc1NC(=O)Nc1cccc(-c2cccc(-c3nc4ccc(C(F)(F)F)cc4[nH]3)c2)c1` [TCMDC-133205], the “% Inhibition” value stood at 10.02%.

As for `c1ccc(Oc2ccc(Nc3ccnc(Nc4ccc5cn[nH]c5c4)n3)cc2)cc1` [TCMDC-138574], the “% Inhibition” value was -56.78%.

For the compound `Cc1cccc2nc(-c3cccc(-c4ccc(CNCc5cccc(N)c5)cc4)c3)[nH]c12.O=C(O)C(F)(F)F` [TCMDC-132930], the “% Inhibition” value was -5.493%.

Turning to `CC(C)(C)c1nn(-c2ccc(Cl)cc2)c2[nH]c(=O)c(CNCc3ccc4c(c3)OCO4)cc12` [TCMDC-136662], the “% Inhibition” value amounted to 74.56%.

Take `Cc1cccc2nc(-c3cccc(-c4cccc(CNCCCN5CCCC5=O)c4)c3)[nH]c12.O=C(O)C(F)(F)F` [TCMDC-132751]: the “% Inhibition” value is on record as 3.721%.

For the compound `FC(F)(F)c1ccc(NC(=S)N2CCC(CCN3CCC(c4c[nH]c5ccccc45)CC3)CC2)cc1` [TCMDC-140188], the “% Inhibition” value was 107.1%.

Turning to `O=C(Nc1cccc(-c2ccc(-c3nc4ccc(F)cc4[nH]3)cc2)c1)c1ccoc1` [TCMDC-136843], the “% Inhibition” value worked out at -15.37%.

Consider `CN(C)C(CNC(=O)c1cc(-c2ccncc2)c(-c2cc3ccccc3[nH]2)o1)c1ccccc1` (centres unmarked) [TCMDC-135864], for which the “% Inhibition” value is recorded as 29.45%.

In the case of `O=C(Nc1ccc(OC2CCN(Cc3ccsc3)C2)c(Cl)c1)c1ccc(F)cc1` (centres unmarked) [TCMDC-133952], the “% Inhibition” value turned out to be 22.72%.

As to `Cc1cc2nc(-c3cccc(C(=O)NC4CCN(Cc5ccccc5)CC4)c3)[nH]c2cc1C` [TCMDC-140424], the “% Inhibition” value was 75.94%.

On to `Clc1nc(Cl)c2c(ccn2Cc2ccccc2)n1` [TCMDC-137801], for which the “% Inhibition” value is 10.13%.

As to `CCC(CC)(Cc1ccccc1)NC(=O)[C@H](Cc1ccc(OC)c(OC)c1)Nc1ccc(C#N)c2ccccc12` [TCMDC-136638], the “% Inhibition” value is on record as 82.88%.

Turning to `CCCCNc1nc(NCCCC)c2c(C)c(Cc3ccccc3)c(NCCCC)nc2n1` [TCMDC-138062], the “% Inhibition” value was found to be 134%.

In the case of `Cn1nc(-c2ccc(Cl)cc2)c2cc(C(=O)NCCN3CCOCC3)sc21` [TCMDC-124416], the “% Inhibition” value was 0.2691%.

`CCn1c(-c2ccccc2)cc2nnc3ccccc3c21` [TCMDC-138220]: the “% Inhibition” value is 3.318%.

As for `Cc1nnc(Sc2ncnc3scc(-c4ccc(F)cc4)c23)s1` [TCMDC-125239], the “% Inhibition” value turned out to be 77.07%.

Turning to `O=C(NCCCCN1CCC(c2ccc([N+](=O)[O-])cc2)CC1)c1ccc(NC(=O)c2ccc(Cl)cc2)cc1` [TCMDC-138350], the “% Inhibition” value is on record as 25.02%.

Turning to `NC(=O)N1CCN(Cc2ccc(Br)cc2)CC1` [TCMDC-137933], the “% Inhibition” value came to 4.957%.

As to `CN(C)CCNC(=O)c1cc2c(-c3ccc(Cl)cc3)nn(C)c2s1` [TCMDC-123580], the “% Inhibition” value is recorded as -36.25%.

For the compound `CCCc1cc(Cc2cnc(N)nc2N)ccc1OCCCCCC(=O)OCC` [TCMDC-137232], the “% Inhibition” value is recorded as -11.7%.

Consider `CN(C)Cc1ccc(O)c(-c2ccc(C(C)(C)C)cc2)n1` [TCMDC-124147], for which the “% Inhibition” value was 10.19%.

`CCCc1cc(Cc2cnc(N)nc2N)cc2c1OC(C)(C)C2` [TCMDC-138049]: the “% Inhibition” value was found to be -0.08597%.

`CC(C)(C)NC(=O)C(c1ccc(F)cc1)N(C(=O)c1ccc(CN2CCOCC2)o1)c1ccc(C2CCCCC2)cc1` (centres unmarked) [TCMDC-125562]: the “% Inhibition” value was found to be -47.12%.

Regarding `CCn1cc(-c2cc(C(=O)Nc3ccc(OC)cc3C)c3ccccc3n2)c(C)n1` [TCMDC-124457], the “% Inhibition” value was found to be 71.47%.

As for `O=C(Nc1cccc(-c2nn3ccccc3c2-c2ccnc(Nc3cccc(C(F)(F)F)c3)n2)c1)c1c(F)cccc1F` [TCMDC-135527], the “% Inhibition” value stood at -78.64%.

With `O=C(Nc1ccc(OC2CCN(Cc3ccc(F)cc3)CC2)c(Cl)c1)c1ccoc1` [TCMDC-133744], the “% Inhibition” value is given as 29.48%.

Turning to `O=C(NCCCN1CCOCC1)c1cccc(Nc2nccc(Nc3ccc(Oc4ccccc4)cc3)n2)c1` [TCMDC-138604], the “% Inhibition” value is recorded as 68.84%.

As to `Cc1[nH]c(C)c(-c2ccc(OCCOc3ccc(C(F)(F)F)cn3)cc2)c(=O)c1Br` [TCMDC-135554], the “% Inhibition” value is 40.45%.

As for `CCn1c(=O)c(C(=O)Nc2cc(Cl)c(OC)cc2OC)nc2ccccc21` [TCMDC-125064], the “% Inhibition” value is given as -72.41%.

Turning to `Cc1cc(N[C@@H](CC(C)C)C(=O)Nc2ccccc2)nc(NCc2ccccc2C)n1` [TCMDC-134912], the “% Inhibition” value is recorded as -40.4%.

Turning to `O=C(Nc1nccs1)c1sc2ccccc2c1O` [TCMDC-124521], the “% Inhibition” value amounted to -6.294%.

As for `N#Cc1ccc(N(CCOc2ccc3c(c2)CCC(=O)N3)Cc2ccccc2C(F)(F)F)cc1C(F)(F)F` [TCMDC-132801], the “% Inhibition” value is reported as 23.33%.

For the compound `CCC[C@@H]([C@@H](CC1CCCCC1)C(=O)N[C@H](C(=O)Nc1nccs1)C(C)(C)SCCOCCOCC)N(O)C=O` [TCMDC-137777], the “% Inhibition” value was 29.4%.

Regarding `CC1CN(Cc2cccc(-c3ccc(-c4nc5ccccc5[nH]4)cc3)c2)CC(C)O1.O=C(O)C(F)(F)F` (centres unmarked) [TCMDC-133816], the “% Inhibition” value amounted to -91.64%.

In the case of `Cc1ccc(C(=O)Nc2cccc([N+](=O)[O-])c2)cc1S(=O)(=O)N1CC(C)CC(C)C1` (stereo not drawn) [TCMDC-123731], the “% Inhibition” value was determined as 8.733%.

Regarding `O=C(NCCCN1CCOCC1)c1ccc(-c2cccc(NC(=O)c3ccc(Cl)c(Cl)c3)c2)cc1` [TCMDC-133693], the “% Inhibition” value was -20.47%.

Consider `COc1ccc2nccc([C@@H](O)CN3C4CCC3CC(NCc3ccc5c(n3)NC(=O)CS5)C4)c2n1` (some centres unmarked) [TCMDC-134697], for which the “% Inhibition” value is reported as 50.82%.

For `Cc1cc(N[C@@H](CC(C)C)C(=O)NC2CCCC2)nc(NCc2ccccc2C)n1` [TCMDC-134908], the “% Inhibition” value is recorded as -12.42%.

In the case of `CCNc1cc(C(=O)N[C@@H](Cc2ccccc2)[C@H](O)CNC(C)(C)CCCC(C)C)cc(N2CCCC2=O)c1` [TCMDC-138889], the “% Inhibition” value is recorded as 7.674%.

As to `O=C(Nc1ccc(-c2cccc(-c3nc4ccc(C(F)(F)F)cc4[nH]3)c2)cc1)Nc1ccc(F)c(F)c1F` [TCMDC-133228], the “% Inhibition” value was -36.32%.

Take `CC(C)c1ccc(CN2CCCCC(NC(=O)c3cc(-c4cccc(F)c4)cs3)C2)cc1` (centres unmarked) [TCMDC-134463]: the “% Inhibition” value is -60.78%.

As to `COc1cc(Nc2nccc(N3CCC(NC(=O)C4COc5ccccc5O4)C3)n2)cc(OC)c1OC` (centres unmarked) [TCMDC-133625], the “% Inhibition” value is recorded as -0.8923%.

`C=C(F)c1sc(CNCCCNc2nc3ccccc3[nH]2)c(C)c1Br` [TCMDC-141307]: the “% Inhibition” value came to 13.46%.

For `COc1cc(Cc2cnc(N)nc2N)cc(OCC(C)(C)C(=O)O)c1OC` [TCMDC-137887], the “% Inhibition” value is -9.297%.

Consider `Fc1cccc(C=NNc2ccnc3ccccc23)c1` [TCMDC-142058], for which the “% Inhibition” value is -35.92%.

As for `COc1cc(C)nc2ccc(NC(=O)COCC(=O)Nc3ccc4nc(C)cc(OC)c4c3)cc12` [TCMDC-139461], the “% Inhibition” value amounted to 62.71%.

Take `CCOc1ccc(N2CCN(CCCCNC(=O)c3ccc(NC(=O)c4ccc(Cl)cc4)cc3)CC2)c(OCC)c1` [TCMDC-138243]: the “% Inhibition” value came out at 4.088%.

As for `Cc1cc(C)cc(N2C(N)=NC(N)=NC2(C)C)c1` [TCMDC-137927], the “% Inhibition” value was determined as 10.77%.

For the compound `N#Cc1ccc2c(c1)CCN(CCC1CCC(NC(=O)/C=C/c3c[nH]c4ccc(F)cc34)CC1)CC2` (centres unmarked) [TCMDC-139667], the “% Inhibition” value is given as -9.203%.

As for `COc1ccc2nccc([C@@H](O)CN3CCC(NCc4nc5ccccc5[nH]4)CC3)c2c1` [TCMDC-140550], the “% Inhibition” value is 32.31%.

For `O=C1C2C(c3ccc(Cl)c(Cl)c3)N3CC(OCc4ccccc4)CC3(C(=O)O)C2C(=O)N1c1ccc(Br)cc1` (centres unmarked) [TCMDC-139263], the “% Inhibition” value was 16.51%.

On to `CS(=O)(=O)NCCCNCc1ccc(-c2ccc(-c3nc4cc(F)ccc4[nH]3)cc2)cc1.O=C(O)C(F)(F)F` [TCMDC-133081], for which the “% Inhibition” value is reported as -74.36%.

Consider `CC(C)N(CCOc1ccc2c(c1)N(C(=O)Nc1ccc(Cl)c(Cl)c1)CC2)C(C)C` [TCMDC-140254], for which the “% Inhibition” value turned out to be 8.096%.

For the compound `COCCNC(=O)c1ccc(OC2CCN(Cc3ccc(F)c(F)c3)CC2)c(Cl)c1` [TCMDC-124653], the “% Inhibition” value was 4.866%.

`CC(C)(C)CCOC(=O)N1CCc2c(cc(O)c(O)c2Cl)C(c2ccc(O)cc2)C1` (stereo not drawn) [TCMDC-141981]: the “% Inhibition” value is -77.14%.

Take `CC(C)c1cccc(OCC2CCN(c3ncc(C(=O)NC4CC4)cc3Cl)CC2)c1` [TCMDC-134260]: the “% Inhibition” value was determined as -10.41%.

As to `CC(C)CCN1CCCN(Cc2ccc(C(=O)Nc3ccc(F)c(F)c3)cc2)CC1` [TCMDC-136391], the “% Inhibition” value was determined as 89.43%.

Turning to `Cc1ccc2nc(C)cc(NN=Cc3cccc(Cl)c3)c2c1` [TCMDC-142063], the “% Inhibition” value turned out to be 87.16%.

On to `Nc1cccc(C=CC(=O)Nc2ccnc3ccccc23)c1` [TCMDC-139290], for which the “% Inhibition” value came out at 5.125%.
